The full data set covers some 7,900 targets. This sample favours those with a hit. About 0.6% of all pairs of compound and target were hits. A number with no mark means an inactive call.
Tests used:
Test in all cases: log2 fold change, soluble protein after heating vs DMSO (PISA); higher = thermal stabilisation; K562 cells, 10 uM, 30 min; active = over 0.2 and 3.5 SD of the protein, either way, in both replicates (recomputed)
[1] = compound: COC1=CC=C(C=C1)CN2C=CC3=C2C=C(C=C3)C(=O)NO
Outline: (§1)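 Thermal stability values are relative to control samples and come from duplicates. They are expressed as log2 fold changes. For measurement, K562 cells (2×10^6 cells/mL) received 10 μM compound for 30 min, and aliquots were heated for 3 min over 48°C-58°C, pooled, and extracted at 4°C in PBS with 0.5% NP-40. Soluble protein, the supernatant after 21,000xg for 90 min, was quantified by TMTpro 16plex LC-MS/MS with equalised channel sums.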

[2] = compound: CON(C)C(=O)N1N=C(c2cc(F)ccc2F)S[C@@]1(CCCN)c1ccccc1 [filanesib]
Outline: as §1

[3] = compound: CO[C@H]1C[C@@H]2CC[C@@H](C)[C@@](O)(O2)C(=O)C(=O)N2CCCC[C@H]2C(=O)O[C@H]([C@H](C)C[C@@H]2CC[C@H](n3cnnn3)[C@H](OC)C2)CC(=O)[C@H](C)/C=C(\C)[C@@H](O)[C@@H](OC)C(=O)[C@H](C)C[C@H](C)/C=C/C=C/C=C/1C [zotarolimus]
Outline: as §1

[4] = compound: COc1cc(C(=O)O)ccc1NC(=O)[C@@H]1N[C@@H](CC(C)(C)C)[C@](C#N)(c2ccc(Cl)cc2F)[C@H]1c1cccc(Cl)c1F [idasanutlin]
Outline: as §1

[5] = compound: COc1cc(Nc2ncc3c(n2)-c2ccc(Cl)cc2C(c2c(F)cccc2OC)=NC3)ccc1C(=O)O [alisertib]
Outline: as §1

[6] = compound: COc1cc2nc(-c3cc(F)ccc3O)nc(N[C@@H]3CNC[C@H]3C(C)(C)O)c2cc1OC
Outline: as §1

[7] = compound: COc1cc2ncnc(Nc3ccc(F)c(Cl)c3)c2cc1OCCCN1CCOCC1 [gefitinib]
Outline: as §1

[8] = compound: COc1cccc2cc(-c3nc([C@H]4CC[C@H](C(=O)O)CC4)n4ncnc(N)c34)[nH]c12
Outline: as §1

[9] = compound: CS(=O)(=O)CCNCc1ccc(-c2ccc3ncnc(Nc4ccc(OCc5cccc(F)c5)c(Cl)c4)c3c2)o1 [lapatinib]
Outline: as §1

[10] = compound: CS(=O)(=O)N1CCN(Cc2cc3nc(-c4cccc5[nH]ncc45)nc(N4CCOCC4)c3s2)CC1 [pictilisib]
Outline: as §1

Chain of UniProt P48730 (P48730 whole entry, looked up): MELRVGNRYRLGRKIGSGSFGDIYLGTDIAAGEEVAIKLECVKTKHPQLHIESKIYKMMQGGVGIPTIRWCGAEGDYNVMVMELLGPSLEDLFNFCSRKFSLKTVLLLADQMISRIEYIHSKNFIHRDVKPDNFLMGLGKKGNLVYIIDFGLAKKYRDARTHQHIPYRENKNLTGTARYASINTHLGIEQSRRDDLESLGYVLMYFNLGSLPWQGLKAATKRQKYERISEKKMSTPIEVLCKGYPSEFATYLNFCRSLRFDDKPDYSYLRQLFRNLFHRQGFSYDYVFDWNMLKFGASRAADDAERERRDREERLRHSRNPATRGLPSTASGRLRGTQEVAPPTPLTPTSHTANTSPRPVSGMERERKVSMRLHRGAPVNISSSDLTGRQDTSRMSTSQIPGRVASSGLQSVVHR
Chain of UniProt Q53ET0 (Q53ET0 whole entry, looked up): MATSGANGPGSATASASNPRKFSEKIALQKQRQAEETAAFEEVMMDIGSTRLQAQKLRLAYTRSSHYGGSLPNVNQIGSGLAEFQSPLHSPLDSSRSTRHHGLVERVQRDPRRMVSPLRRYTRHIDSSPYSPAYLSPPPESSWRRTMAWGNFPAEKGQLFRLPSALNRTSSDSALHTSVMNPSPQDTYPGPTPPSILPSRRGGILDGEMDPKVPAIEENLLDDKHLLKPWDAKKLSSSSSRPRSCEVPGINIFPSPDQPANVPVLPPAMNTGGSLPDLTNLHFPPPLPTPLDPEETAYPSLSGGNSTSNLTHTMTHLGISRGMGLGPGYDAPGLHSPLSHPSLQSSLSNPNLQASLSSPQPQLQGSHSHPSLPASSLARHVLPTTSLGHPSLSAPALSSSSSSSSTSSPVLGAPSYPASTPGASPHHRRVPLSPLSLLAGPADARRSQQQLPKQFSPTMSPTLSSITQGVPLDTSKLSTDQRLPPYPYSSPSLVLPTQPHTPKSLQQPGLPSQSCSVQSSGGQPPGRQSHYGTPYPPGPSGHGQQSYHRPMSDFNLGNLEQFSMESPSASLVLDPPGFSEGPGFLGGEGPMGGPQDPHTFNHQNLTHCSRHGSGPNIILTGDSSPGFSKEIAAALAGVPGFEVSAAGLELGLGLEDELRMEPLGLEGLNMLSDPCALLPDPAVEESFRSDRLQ
Chain of UniProt P68400 (P68400 whole entry, looked up): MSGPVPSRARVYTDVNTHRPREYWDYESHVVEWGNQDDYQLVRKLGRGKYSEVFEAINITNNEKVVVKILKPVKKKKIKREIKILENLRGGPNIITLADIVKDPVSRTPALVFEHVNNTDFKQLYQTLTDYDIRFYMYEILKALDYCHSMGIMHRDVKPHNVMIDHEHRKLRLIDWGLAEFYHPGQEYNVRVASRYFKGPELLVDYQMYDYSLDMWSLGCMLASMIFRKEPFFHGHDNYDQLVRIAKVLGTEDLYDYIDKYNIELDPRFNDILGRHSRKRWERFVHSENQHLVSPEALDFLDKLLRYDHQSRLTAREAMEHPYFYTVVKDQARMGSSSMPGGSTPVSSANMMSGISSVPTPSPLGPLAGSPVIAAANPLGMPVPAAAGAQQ
Chain of UniProt Q8N1G2 (Q8N1G2 whole entry, looked up): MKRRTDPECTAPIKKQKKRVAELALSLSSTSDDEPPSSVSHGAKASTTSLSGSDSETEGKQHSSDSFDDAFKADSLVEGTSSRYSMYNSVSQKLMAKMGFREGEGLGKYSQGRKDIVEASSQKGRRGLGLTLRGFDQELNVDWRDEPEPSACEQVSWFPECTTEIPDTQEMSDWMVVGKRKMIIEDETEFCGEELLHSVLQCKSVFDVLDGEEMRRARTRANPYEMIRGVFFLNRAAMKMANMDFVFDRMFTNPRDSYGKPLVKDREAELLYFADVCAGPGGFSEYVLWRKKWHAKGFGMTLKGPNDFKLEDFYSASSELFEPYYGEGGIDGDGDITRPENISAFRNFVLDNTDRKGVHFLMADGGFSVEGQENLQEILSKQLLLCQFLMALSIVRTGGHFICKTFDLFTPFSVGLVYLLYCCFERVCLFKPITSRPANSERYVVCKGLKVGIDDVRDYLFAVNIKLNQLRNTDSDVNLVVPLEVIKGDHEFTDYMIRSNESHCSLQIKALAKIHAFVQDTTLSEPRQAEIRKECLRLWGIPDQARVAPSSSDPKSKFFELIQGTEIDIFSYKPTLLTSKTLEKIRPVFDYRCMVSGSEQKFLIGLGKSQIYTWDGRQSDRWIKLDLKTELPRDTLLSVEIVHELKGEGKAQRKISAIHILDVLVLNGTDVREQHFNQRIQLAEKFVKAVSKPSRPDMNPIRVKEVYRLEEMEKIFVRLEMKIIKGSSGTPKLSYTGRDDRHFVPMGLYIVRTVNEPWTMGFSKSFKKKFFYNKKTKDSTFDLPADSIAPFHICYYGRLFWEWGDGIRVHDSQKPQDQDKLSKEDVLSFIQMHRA
Chain of UniProt Q8N4Q1 (Q8N4Q1 whole entry, looked up): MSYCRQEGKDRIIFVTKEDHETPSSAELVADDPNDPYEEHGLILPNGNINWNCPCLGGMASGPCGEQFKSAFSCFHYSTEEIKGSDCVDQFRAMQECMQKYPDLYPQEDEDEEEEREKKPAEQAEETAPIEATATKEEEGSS
Chain of UniProt P60033 (P60033 whole entry, looked up): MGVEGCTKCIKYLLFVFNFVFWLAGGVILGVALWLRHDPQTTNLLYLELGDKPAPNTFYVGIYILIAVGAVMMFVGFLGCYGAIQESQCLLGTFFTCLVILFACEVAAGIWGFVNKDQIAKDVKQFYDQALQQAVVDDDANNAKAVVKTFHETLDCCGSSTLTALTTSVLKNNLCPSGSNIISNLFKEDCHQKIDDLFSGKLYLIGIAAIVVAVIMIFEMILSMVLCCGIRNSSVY
Chain of UniProt Q13111 (Q13111 whole entry, looked up): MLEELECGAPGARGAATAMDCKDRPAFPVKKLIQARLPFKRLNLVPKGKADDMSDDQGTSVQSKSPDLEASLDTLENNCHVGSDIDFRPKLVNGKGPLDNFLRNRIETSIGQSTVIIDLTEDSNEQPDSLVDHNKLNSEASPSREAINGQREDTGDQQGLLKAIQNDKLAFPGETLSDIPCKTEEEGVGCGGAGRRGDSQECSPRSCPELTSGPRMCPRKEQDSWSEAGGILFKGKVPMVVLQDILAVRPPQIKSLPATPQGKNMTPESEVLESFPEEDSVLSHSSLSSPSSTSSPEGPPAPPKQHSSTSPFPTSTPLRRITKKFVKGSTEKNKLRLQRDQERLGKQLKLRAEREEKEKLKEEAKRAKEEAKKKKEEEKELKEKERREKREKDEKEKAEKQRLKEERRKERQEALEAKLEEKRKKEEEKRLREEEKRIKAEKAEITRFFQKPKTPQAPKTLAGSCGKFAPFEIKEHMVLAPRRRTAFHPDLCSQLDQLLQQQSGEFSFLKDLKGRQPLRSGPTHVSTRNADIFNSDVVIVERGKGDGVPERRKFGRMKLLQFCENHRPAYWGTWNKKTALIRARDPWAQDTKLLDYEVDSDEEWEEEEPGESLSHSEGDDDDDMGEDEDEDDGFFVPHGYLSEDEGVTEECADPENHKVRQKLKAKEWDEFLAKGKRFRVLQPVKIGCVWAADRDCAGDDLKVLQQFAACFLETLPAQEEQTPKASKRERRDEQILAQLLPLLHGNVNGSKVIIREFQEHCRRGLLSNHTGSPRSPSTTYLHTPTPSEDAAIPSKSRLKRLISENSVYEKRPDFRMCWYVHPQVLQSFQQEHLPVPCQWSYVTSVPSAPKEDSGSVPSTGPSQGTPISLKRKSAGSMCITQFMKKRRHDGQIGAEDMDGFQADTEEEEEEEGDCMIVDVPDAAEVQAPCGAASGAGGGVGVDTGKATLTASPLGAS
Chain of UniProt Q8IUI8 (Q8IUI8 whole entry, looked up): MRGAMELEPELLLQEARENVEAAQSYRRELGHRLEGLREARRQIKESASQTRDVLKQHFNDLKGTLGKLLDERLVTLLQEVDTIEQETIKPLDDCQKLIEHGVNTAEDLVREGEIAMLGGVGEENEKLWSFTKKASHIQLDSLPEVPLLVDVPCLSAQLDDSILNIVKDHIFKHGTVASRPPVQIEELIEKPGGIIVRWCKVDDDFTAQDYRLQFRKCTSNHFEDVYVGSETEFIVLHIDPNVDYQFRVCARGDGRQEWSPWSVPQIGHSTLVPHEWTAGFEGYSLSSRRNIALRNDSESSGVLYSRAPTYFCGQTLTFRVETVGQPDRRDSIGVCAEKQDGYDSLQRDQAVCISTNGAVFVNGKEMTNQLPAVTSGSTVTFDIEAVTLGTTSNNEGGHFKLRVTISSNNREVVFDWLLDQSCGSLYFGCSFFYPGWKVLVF
Chain of UniProt Q99653 (Q99653 whole entry, looked up): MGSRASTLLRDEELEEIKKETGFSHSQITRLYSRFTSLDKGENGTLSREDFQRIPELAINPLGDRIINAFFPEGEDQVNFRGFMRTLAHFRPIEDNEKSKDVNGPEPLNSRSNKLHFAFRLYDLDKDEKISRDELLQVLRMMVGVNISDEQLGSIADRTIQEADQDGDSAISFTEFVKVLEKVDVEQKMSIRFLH
Chain of UniProt Q5JTJ3 (Q5JTJ3 whole entry, looked up): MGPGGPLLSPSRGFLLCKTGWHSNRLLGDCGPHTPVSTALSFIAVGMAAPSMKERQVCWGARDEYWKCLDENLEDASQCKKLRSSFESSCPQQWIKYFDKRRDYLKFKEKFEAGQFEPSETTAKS
Chain of UniProt P35219 (P35219 whole entry, looked up): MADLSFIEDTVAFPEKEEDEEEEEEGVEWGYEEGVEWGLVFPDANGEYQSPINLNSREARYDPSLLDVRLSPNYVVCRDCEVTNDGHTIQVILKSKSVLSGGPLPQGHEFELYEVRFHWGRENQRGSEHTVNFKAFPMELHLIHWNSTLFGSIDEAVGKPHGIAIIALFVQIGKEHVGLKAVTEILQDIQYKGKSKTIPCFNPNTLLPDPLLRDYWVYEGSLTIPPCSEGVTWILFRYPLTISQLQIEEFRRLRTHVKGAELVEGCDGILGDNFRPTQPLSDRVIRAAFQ
Chain of UniProt P24311 (P24311 whole entry, looked up): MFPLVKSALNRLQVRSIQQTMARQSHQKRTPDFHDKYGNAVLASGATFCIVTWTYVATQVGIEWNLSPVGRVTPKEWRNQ

Target | log2 fold change [1] | log2 fold change [2] | log2 fold change [3] | log2 fold change [4] | log2 fold change [5] | log2 fold change [6] | log2 fold change [7] | log2 fold change [8] | log2 fold change [9] | log2 fold change [10]
CHAF1A (UniProt Q13111) | -0.149 | 0.143 | -0.145 | 0.05 | 0 | 0.007 | 0.169 | 0.004 | 0.169 | 0.031
COX7B (UniProt P24311) | 0.112 | 0.028 | -0.003 | -0.012 | 0.038 | -0.018 | 0.023 | 0.094 | -0.009 | -0.039
CHST11 (UniProt Q9NPF2) | 0.153 | 0.016 | 0.061 | -0.016 | -0.248 | -0.19 | -0.013 | 0.012 | 0.297 | -0.025
CRLF3 (UniProt Q8IUI8) | -0.006 | -0.049 | 0.016 | 0.039 | 0.005 | -0.05 | 0.018 | 0.014 | 0.035 | 0.051
CDCA2 (UniProt Q69YH5) | 0.278 | -0.036 | -0.04 | 0.018 | 0.585 | -0.079 | 0.109 | -0.011 | 0.204 | -0.127
C19orf53 (UniProt Q9UNZ5) | -0.225 | 0.375 | 0.042 | 0.209 | -0.086 | -0.067 | -0.045 | -0.167 | 0.184 | -0.073
COX15 (UniProt Q7KZN9) | 0.04 | -0.046 | 0.005 | -0.055 | -0.054 | -0.012 | -0.001 | 0.052 | 0.001 | 0.071
COA6 isoform 2 (UniProt Q5JTJ3) | 0.02 | -0.029 | 0.019 | -0.052 | 0.002 | -0.042 | -0.003 | 0.022 | -0.017 | -0.006
CD81 (UniProt P60033) | -0.051 | 0.049 | 0.003 | -0.014 | -0.007 | 0.008 | 0.043 | 0.052 | -0.032 | 0.138
CSTF3 (UniProt Q12996) | -0.008 | -0.041 | -0.033 | -0.087 | -0.056 | 0.176 | -0.005 | 0.022 | -0.012 | 0.066
CAVIN1 (UniProt Q6NZI2) | -0.012 | 0.109 | 0 | 0.15 | -0.098 | -0.107 | -0.1 | -0.159 | 0.089 | -0.094
CA1 (UniProt P00915) | -0.022 | -0.002 | -0.006 | -0.044 | -0.032 | -0.026 | 0.022 | 0.018 | -0.045 | 0.072
CES2 isoform 4 (UniProt O00748) | -0.099 | 0.055 | 0.078 | 0.053 | 0.023 | -0.044 | 0.03 | -0.145 | 0.161 | 0.103
CA8 (UniProt P35219) | 0.046 | -0.055 | 0.09 | -0.073 | -0.112 | -0.086 | 0.023 | 0.032 | 0.008 | 0.173
CHCHD4 isoform 2 (UniProt Q8N4Q1) | 0 | -0.059 | 0.032 | -0.043 | -0.099 | -0.285 | 0.011 | 0.102 | 0.341 | -0.016
CSNK1D (UniProt P48730) | 0.045 | 0.153 | -0.019 | 0.027 | -0.016 | -0.049 | -0.006 | -0.009 | 0.041 | -0.053
CPSF7 isoform 3 (UniProt Q8N684) | 0.018 | 0.018 | 0.033 | -0.003 | -0.074 | 0.065 | 0.029 | -0.016 | 0.013 | 0.12
CSNK2A1 (UniProt P68400) | -0.025 | 0.03 | -0.015 | -0.009 | -0.073 | -0.167 | -0.023 | 0.066 | 0.032 | 0.102
CDC123 (UniProt O75794) | 0.005 | -0.043 | -0.016 | 0.032 | -0.048 | 0.024 | -0.057 | 0.001 | 0.017 | -0.027
CDK12 (UniProt Q9NYV4) | -0.019 | 0.463 | -0.072 | 0.303 | 0.062 | -0.226 | 0.005 | -0.03 | 0.134 | -0.018
CHP1 (UniProt Q99653) | 0.039 | -0.044 | 0.058 | -0.084 | -0.144 | 0.129 | 0.026 | -0.02 | -0.054 | 0.053
CIZ1 (UniProt Q9ULV3) | 0.039 | 0.04 | -0.006 | 0.054 | -0.042 | -0.106 | -0.099 | 0.034 | 0.025 | 0.05
C1D (UniProt Q13901) | -0.171 | -0.041 |  | 0.12 | -0.138 | -0.101 | 0.043 | -0.027 | 0.006 | 0.012
CENPE (UniProt Q02224) | -0.355 | 0.445 | 0.288 | -0.407 |  | -0.068 |  |  | 0.024 | 0.048
CRTC2 (UniProt Q53ET0) | -0.004 | -0.019 |  | 0.086 | 0 | -0.509 (active) | -0.056 | 0.066 | 0.079 | 
CMTR1 (UniProt Q8N1G2) | -0.337 (active) | 0.001 | -0.013 | -0.052 | -0.026 | 0.065 | 0.025 | 0.017 | -0.012 | 0.009
CDK8 (UniProt P49336) | 0.03 | 0.008 | -0.044 | -0.136 | -0.137 | -0.105 |  | -0.005 | -0.047 | 0.038
COMMD1 (UniProt Q8N668) | 0.054 | 0.06 |  |  | -0.151 | 0.029 | -0.01 | -0.04 | -0.029 | 0.006
CCDC57 (UniProt Q2TAC2) | 0.006 | 0.01 | -0.081 |  | 0.013 | -0.008 | 0.009 | 0.063 | 0.07 | 
CASP9 (UniProt P55211) | 0.095 | 0.169 | -0.043 | -0.008 |  | 0.02 | 0.146 |  | -0.034 | -0.019

Source: the supplement of paper PMC10849652
